# This is a sample that favours compounds with a hit; in the whole collection about 12% have one here.
# BAZ2B block = qHTS Assay for Inhibitors of BAZ2B; AlphaScreen BAZ2B-H3K14Ac peptide displacement; Potency, µM (titrated, usually from 114 µM), without a hit: at the top dose activity change, negative = inhibition, hits mostly inhibitors; 4.4% of 360,000 active; AID 504333, 2011; note: % is set by controls: 0 for no effect and ±100 for the full control effect; nearly all actives have a fitted effect of over 60% in size
#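 Inhibition is scored as reduced AlphaScreen emission. The BAZ2B/b-H3(5-23)K14Ac complex (50 nM each) in PBS pH 7.4, 0.01% Tween-20 meets compound (up to 110 uM) for 30 min at RT before bead addition.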
# G9a block = qHTS Assay for Inhibitors of Histone Lysine Methyltransferase G9a | G9a H3K9 monomethylation, AlphaScreen, 2 h | AID 504332, 2011 | Potency, µM (series often up to 102 µM), for the others: at the top dose activity, negative = inhibition, hits mostly inhibitors | 8.8% of 350,000 active; note: % is set by controls: 0 for no effect and ±100 for the full control effect; nearly all actives have a fitted effect of over 75% in size
# Target sequence (Q96KQ7 913-1193 limits assumed): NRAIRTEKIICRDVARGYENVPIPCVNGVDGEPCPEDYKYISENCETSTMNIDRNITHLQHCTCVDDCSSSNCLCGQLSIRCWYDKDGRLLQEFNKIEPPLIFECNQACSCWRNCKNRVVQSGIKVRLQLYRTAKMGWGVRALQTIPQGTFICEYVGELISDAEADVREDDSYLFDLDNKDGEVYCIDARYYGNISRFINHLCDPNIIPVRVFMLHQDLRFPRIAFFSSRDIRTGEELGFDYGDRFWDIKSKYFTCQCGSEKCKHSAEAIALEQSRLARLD
#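 Step 1: enzyme (final 20 nM) with compound, 15 min RT. Step 2: substrate peptide 500 nM and SAM 20 uM, 2 h RT. Step 3: anti-H3K9me1 antibody and AlphaScreen beads, 10 min, then plate read.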
# Sfp PPTase inh = qHTS Assay for Inhibitors of Bacillus subtilis Sfp phosphopantetheinyl transferase (PPTase) | Biochemical Sfp PPTase activity, qHTS | Potency, µM, without a hit: largest response in the series, negative = inhibition, hits mostly inhibitors | 3.5% of 310,000 active;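 note: the enzyme is Sfp with the accession as filed and its product quenches rhodamine fluorescence; 0% = enzyme reaction without inhibitor and -100% = no enzyme wells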
#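 Buffer: 50 mM Hepes-Na pH 7.6, 10 mM MgCl2, 0.01% Nonidet P-40, 0.01% BSA. Enzyme 15 nM, pre-exposed to compound 15 min; substrates then added and fluorescence change tracked over 30 min.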
# HP1b chromo inh = HTS for Inhibitors of HP1-beta Chromodomain Interactions with Methylated Histone Tails; Chromobox protein homolog 1 (Homo sapiens), P83916; AlphaScreen HP1-beta / biotin-H3K9me3 peptide binding; Potency, µM (doses to about 114 µM), for inactives: at the top dose activity change, negative = inhibition, usual class: inhibitors; 0.56% of 390,000 active; note: nearly all actives have a fitted effect of over 70% in size
# Target sequence (P83916 whole entry, looked up): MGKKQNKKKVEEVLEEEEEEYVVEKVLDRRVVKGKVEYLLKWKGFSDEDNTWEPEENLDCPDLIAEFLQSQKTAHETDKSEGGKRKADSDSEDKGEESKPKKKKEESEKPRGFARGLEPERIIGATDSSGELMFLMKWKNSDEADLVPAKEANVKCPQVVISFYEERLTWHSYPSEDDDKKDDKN
#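 HP1-beta protein (50 nM final) preincubated 30 min at room temperature with biotinylated H3(1-18)K9me3 peptide (50 nM) in PBS pH 7.4, 0.01% Tween-20, then compound added for 30 min. AlphaScreen streptavidin donor/nickel chelate acceptor beads (10 ug/mL final), 30 min dark, luminescence read.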
# JMJD2A Tudor = qHTS Assay for Inhibitors of JMJD2A-Tudor Domain | Lysine-specific demethylase 4A (Homo sapiens), O75164 | AlphaScreen JMJD2A-Tudor / H3K4me3 peptide binding | Potency, µM (doses to about 114 µM), for the others: at the top dose activity change, negative = inhibition, usual class: inhibitors | 4.4% of 390,000 active; note: % is set by controls: 0 for no effect and ±100 for the full control effect; nearly all actives have a fitted effect of over 50% in size
# L3MBTL1 block = qHTS Assay for the Inhibitors of L3MBTL1. AlphaScreen L3MBTL1–H3K9me1 peptide binding. 0.66% of 230,000 active. Lethal(3)malignant brain tumor-like protein 1 (Homo sapiens), Q9Y468. Potency, µM (top dose mostly 57.1 µM), inactives show top-dose activity, negative = inhibition, actives largely listed as inhibitors; note: % is set by controls: 0 for no effect and ±100 for the full control effect; nearly all actives have a fitted effect of over 60% in size
#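 AlphaScreen assay: L3MBTL1 (50 nM final) was preincubated 30 min at room temperature with biotinylated H3(1-15)K9me1 peptide (75 nM final), then 30 min with library compounds; streptavidin donor and nickel chelate acceptor beads (10 ug/mL final) added, 30 min dark.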
# Numbers without * were called inactive; ? = inconclusive; nt = no result shown; [ ] = another dose, or the depositor's remark. Calls come from the whole dose curve; as a rule, active = well fitted curve in the direction sought with a large enough effect; inconclusive = small, poorly fitted or top-dose-only effect, or another doubt; inactive = no such curve, though single readings can be large; an effect the other way counts as inactive or inconclusive. Potency is the fitted concentration of half-maximal effect.
SMILES,BAZ2B block,G9a block,Sfp PPTase inh,HP1b chromo inh,JMJD2A Tudor,L3MBTL1 block
O=C(CN1C(=O)NC2(CCCc3ccccc32)C1=O)N1CCCCC1 (stereo not drawn),8%,50µM*,nt,11%,-6%,-4%
CC(C)[C@@H](CC(=O)N[C@@H]1CCNC[C@H]1C(=O)N[C@H](CC(=O)N[C@@H](CCC(=O)O)CC(=O)O)Cc1c[nH]c2ccccc12)NC(=O)C[C@H](Cc1c[nH]c2ccccc12)NC(=O)[C@@H]1CCCC[C@H]1N,nt,nt,-5%,nt,nt,nt
O=C(O)c1cc([N+](=O)[O-])c(NCCC2=CCCCC2)c([N+](=O)[O-])c1,-27%,50µM*,-22%,-4%,-32%,nt
Fc1ccc(CNc2ncccn2)cc1,4%,-3%,23%,25%,8%,nt
O=C(NC1CC2CCCC(C1)N2C(=O)Nc1ccccc1Cl)C1CC1 (stereo not drawn),2%,2%,12%,1%,-13%,nt
O=C(c1cccnc1)C1Cc2ccccc2C1=O (stereo not drawn),?,40µM*,-29%,24%,-15%,32%
CC(C)Cn1c(=O)oc2ccccc21,-13%,7%,14%,44%,2%,-2%
Cc1cc(C)n(CCCNC(=O)C(C)(C)Oc2ccc(Cl)cc2)n1,-2%,-13%[59 µM],nt,21%,-12%,4%
CCCN1CCN(CCCNC(=O)c2ccc3c(c2)sc2nc(-c4ccc(OC)cc4)cn23)CC1,3%,-2%[59 µM],nt,43%,-2%,nt
O=C(CSc1nnc(-c2cccs2)n1CC1CCCO1)c1cc2ccccc2o1 (stereo not drawn),-30%,45µM*,5%,19%,-30%,-6%
O=C(O)c1ccccc1C(=O)Nc1ccc(Oc2ccccc2)cc1,-15%,nt,9%,6%,-25%,1%
CCn1c(SCC(=O)Nc2cc(C)on2)nnc1-c1cccc(C)c1,0%,17%,14%,20%,-12%,nt
Cc1nccc2oc(=O)c(NC(=O)c3ccc(Cl)cc3)cc12,1%,-10%,7%,70%,-10%,27%
COc1ccc2c(c1)-c1c(ssc1=S)C(C)(C)N2,13µM*,7.9µM*,?,16µM*,20µM*,20µM*
CCOC(=O)[C@H]1[C@H]2COc3ccccc3[C@@H]2N2C(=O)[C@@H](CO)NC(=O)[C@@]12C,7%,11%[0.501 µM],nt,17%,-25%,-12%
CN(Cc1ccccc1)C1CC(=O)N(c2ccc(C(=O)O)cc2)C1=O (stereo not drawn),9%,3.5µM*,-23%,50%,-13%,-8%
COCCN(CCOC)S(=O)(=O)c1ccc(C(=O)Nc2nnc(C3CC3)o2)cc1,32µM*,10%[12.7 µM],-26%,26%,10µM*,-15%
COc1ccccc1C(c1nnnn1CCc1ccccc1)N1CCN(c2ccccc2)CC1 (stereo not drawn),-29%,?,6%,-1%,-14%,-5%
O=C(Nc1cccc(Oc2ccc(C(=O)O)c(C(=O)O)c2)c1)c1ccc(-c2ccccc2)cc1,50µM*,nt,0%,?,-14%[11.4 µM],nt
Cc1c(NC(=O)C(=O)/C=C(\O)c2ccc(Cl)cc2)c(=O)n(-c2ccccc2)n1C,?,-18%[59 µM],-1%,-1%,13µM*,2%
COc1ccccc1N1CCN(CC(=O)Nc2nc(C)c(C(=O)N(C)C)s2)CC1,2%,10%,?,25%,-2%,-8%
COc1ccc(S(=O)(=O)N2CCOCC2)cc1OC,8%,1%[59 µM],-1%,26%,5%,3%
CCS(=O)(=O)c1ccc(O)c(Nc2cc(C)nc(SC)n2)c1,-32%,-25%[59 µM],nt,12%,-11%,nt
CNC(=O)/C(C#N)=c1\s/c(=C/C(=O)OC)c(=O)n1-c1ccccc1,-3%,13%[0.501 µM],8%,26%,-14%,5%
O=C(N/N=C1\CCCc2c1[nH]c1ccc(Cl)cc21)c1ccncc1,-10%,6%[59 µM],-20%,36%,-15%,1%
SMILES,BAZ2B block,G9a block,Sfp PPTase inh,HP1b chromo inh,JMJD2A Tudor,L3MBTL1 block
CCN(CC)c1ccc(C=Nc2ccc(N(C)C)cc2)c(O)c1,32µM*,0.56µM*,50µM*,?,56µM*,nt
CCC(C(=O)OCC(=O)NC1CCS(=O)(=O)C1)c1ccccc1 (stereo not drawn),7%,8%[2.33 µM],nt,37%,-1%,-3%
Oc1[nH]c2ccccc2c1N=Nc1nncc2ccccc12,?,13µM*,-25%,?,-9%[11.4 µM],nt
COc1ccc(C(=O)/C(=C/O)N=Nc2ccc(F)cc2)cc1,32µM*,?,-4%,-29%,56µM*,?
N=c1c2c(ncn1Cc1ccco1)Oc1c(ccc3ccccc13)C2c1ccccc1 (stereo not drawn),50µM*,-1%[2.33 µM],50µM*,?,?,-3%
NCc1cc2c3c(c1)CCCN3CCC2,50µM*,16µM*,-3%,-1%,-11%,nt
O=C1NC(=O)/C(=C\c2ccc(N3CCOCC3)o2)N1,7%,25µM*,18µM*,15%,-7%,nt
CCCCCc1c2c(cc(O)c1C(=O)O)OC(=O)c1c(cc(OC)cc1C(=O)CCCC)O2,79µM*,-12%[59 µM],6%,22%,-31%,-13%
C=CCc1ccc(OCCN2CCc3ccccc3C2)c(OC)c1,50µM*,10µM*,?,?,?,-5%
COC(=O)Cc1cc(=O)n2[nH]cnc2n1,79µM*,-33%[0.501 µM],-9%,13%,-11%,-3%
COC(=O)CSc1nc2ccccc2nc1SCC(=O)OC,5%,?,50µM*,77%,7%,17%
Cc1cc(/C=N/NC(N)=S)c(C)n1-c1ccc(Cl)cc1,-30%,-7%[59 µM],-10%,-21%,?,-16%
O=C1C=C(Nc2ccc(Cl)cc2Cl)CC(c2ccco2)C1 (stereo not drawn),-13%,50µM*,-25%,15%,-7%,nt
Cc1ccc(C)c(OCCCCN2CCCCC2)c1,-20%,25µM*,-7%,-10%,32µM*,nt
O=S(=O)(Nc1ccc(-n2cccc2)cc1)c1ccc(F)cc1,?,50µM*,10%,?,-8%[11.4 µM],nt
CCc1cccc(NC(=O)Cn2ncc3c([nH]c4ccc(C)cc43)c2=O)c1,9%[57.1 µM],-4%[59 µM],nt,41%,0%,nt
COc1ccc2c(=O)cc(C(=O)O)oc2c1,-22%,56µM*,6%,36%,-10%,-1%
S=C1NCN(Cc2ccco2)CN1,1%,2%,-3%,19%,-9%,9%
Cc1nn(C)c(-c2n[nH]c(=S)n2-c2ccccc2)c1Cl,3%,3.2µM*,9%,19%,35µM*,8%
COc1cccc(C(=O)N/N=C(\C)CC(=O)Nc2ccc(N(C)C)cc2)c1,56µM*,nt,-6%,18%,-28%,-9%

# Screens from PubChem BioAssay.
